Compound activity deposited in PubChem by several laboratories.
ADAM17 inh – ADAM17 inhibition, QFRET primary screen. P78536. inhibition, % at 6.95 µM. 370,000 tested, 0.83% active. recombinant ADAM17, EDANS/DABCYL FRET peptide cleavage;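 active = inhibition above the mean of compounds lying between control limits plus 3 SD, set per campaign, cut at about 8.5% in these data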;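 note: 0% = DMSO-only wells as the low control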
ADAM10 inh – inhibitors of human ADAM10; O14672; recombinant ADAM10, EDANS/DABCYL FRET peptide cleavage, 3 h; inhibition, % at 7 µM; 370,000 tested, 0.62% active;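 active = inhibition above a per-campaign cutoff equal to the mean of compounds falling between control-based bounds plus 3 SD, cut at about 20% in these data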;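 note: 0% = DMSO wells while the 100% control is not disclosed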
PLC-gamma1 inh – inhibitors of human phospholipase C gamma1; purified PLC-gamma1, fluorogenic substrate, fluorescence; inhibition, % at 12.2 µM; 370,000 tested, 0.84% active
Rce1 inh – inhibitors of yeast Ras-converting enzyme | Q03530 | yeast membranes, quenched prenylated peptide cleavage fluorescence | calls only | 290,000 tested, 0.27% active | AID 2563;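 active = fall in fluorescence gain of 50% or more versus controls, with final raw signal at or below 3038400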;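 note: plate controls were neutral control wells for no effect and wells lacking membranes for full effect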
PLC-beta3 inh – blocks human PLC-beta3 enzyme activity; Q01970; Purified PLC-beta3, fluorogenic substrate, fluorescence; inhibition, % at 12.2 µM; 370,000 tested, 0.18% active; AID 720704; in the data active = inhibition above about 11%;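 note: 0% = median of compound wells on plate and 100% = full blocker control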
Target sequence (Q01970 whole entry, looked up): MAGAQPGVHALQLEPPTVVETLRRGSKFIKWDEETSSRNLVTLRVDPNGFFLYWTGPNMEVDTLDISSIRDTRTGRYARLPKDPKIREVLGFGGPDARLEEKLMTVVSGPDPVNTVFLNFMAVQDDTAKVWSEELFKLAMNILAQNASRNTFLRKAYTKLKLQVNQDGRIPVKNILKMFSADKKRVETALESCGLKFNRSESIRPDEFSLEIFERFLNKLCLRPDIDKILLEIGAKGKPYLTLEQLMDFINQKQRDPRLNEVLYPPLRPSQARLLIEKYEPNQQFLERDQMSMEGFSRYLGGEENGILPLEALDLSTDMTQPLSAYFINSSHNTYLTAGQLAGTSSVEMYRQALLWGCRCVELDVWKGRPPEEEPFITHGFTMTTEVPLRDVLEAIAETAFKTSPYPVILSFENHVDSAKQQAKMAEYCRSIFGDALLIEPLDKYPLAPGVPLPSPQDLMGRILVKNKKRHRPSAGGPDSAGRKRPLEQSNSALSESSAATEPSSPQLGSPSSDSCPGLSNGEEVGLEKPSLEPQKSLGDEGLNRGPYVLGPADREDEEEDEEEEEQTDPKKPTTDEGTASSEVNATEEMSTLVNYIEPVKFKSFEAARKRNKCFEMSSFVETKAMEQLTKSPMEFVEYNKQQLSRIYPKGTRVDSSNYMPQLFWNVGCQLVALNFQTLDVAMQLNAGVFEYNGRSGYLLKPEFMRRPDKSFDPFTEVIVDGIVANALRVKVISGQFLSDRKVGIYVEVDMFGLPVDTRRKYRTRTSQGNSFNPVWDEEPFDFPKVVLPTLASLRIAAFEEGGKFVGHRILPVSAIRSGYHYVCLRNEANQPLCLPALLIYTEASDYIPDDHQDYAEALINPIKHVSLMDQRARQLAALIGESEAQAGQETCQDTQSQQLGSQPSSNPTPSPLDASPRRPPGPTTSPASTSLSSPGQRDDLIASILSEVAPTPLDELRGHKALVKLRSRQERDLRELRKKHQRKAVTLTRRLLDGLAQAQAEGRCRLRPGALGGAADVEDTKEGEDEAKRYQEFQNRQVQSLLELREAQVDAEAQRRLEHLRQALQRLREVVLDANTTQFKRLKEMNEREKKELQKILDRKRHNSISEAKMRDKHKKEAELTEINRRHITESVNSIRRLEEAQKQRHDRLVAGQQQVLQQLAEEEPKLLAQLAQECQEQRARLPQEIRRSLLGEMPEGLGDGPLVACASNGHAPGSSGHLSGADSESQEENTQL
PLCgamma1 ctr – inhibits human PLC-gamma1 in PLC-beta3 counter-screen; shares compounds with PLC-gamma1 inh; purified PLC-gamma1, fluorogenic substrate, fluorescence; inhibition, % at 12.3 µM; 3,300 tested, 3.1% active
PLCb3 confirm – human PLC-beta3 inhibition, confirmation; shares compounds with PLC-gamma1 inh; purified PLC-beta3, fluorogenic substrate fluorescence; inhibition, % at 12.3 µM; 3,300 tested, 1% active; AID 743261; in the data active = inhibition above about 11%
* marks the source's active call; other numbers are inactive results; i = inactive; . = no result shown. Only some compounds are listed: those with a hit (about 2.1% of all), similar ones and a draw of the others. Cut-off read from the data, not from the text of the source, unless noted: active = inhibition above about 9.5%; inactive = the rest.

SMILES	ADAM17 inh	ADAM10 inh	PLC-gamma1 inh	Rce1 inh	PLC-beta3 inh	PLCgamma1 ctr	PLCb3 confirm
CCC(=O)Nc1cccc(NC(=S)NC(=O)c2ccccc2C)c1	-0.5	-0.5	9.9*	i	2.8	1.5	1.5
O=C(COc1ccccc1)NCC(=O)Nc1cccc(S(=O)(=O)NC2=NCCC2)c1	-1.1	5.9	2.1	i	1.8	.	.
Cc1cnn(CCC(=O)NNC(=S)Nc2cccc(Cl)c2)c1	6.7	9.7	-0.6	i	4.4	.	.
CCCCNC(=S)NNC(=O)c1csc(C)c1	-0.5	4.2	2.9	i	22.9*	-5.3	16.4*
Cc1ccc(NS(=O)(=O)c2ccc(NC(=O)c3ccccc3C(=O)O)cc2)c(C)c1	-0.5	-1.7	-0.8	i	-5.1	.	.
COC(=O)c1sccc1N/N=C/c1cccc(Oc2ccccc2)c1	-5.3	-10.4	-5.5	i	-8.7	.	.
Cc1cc(C(=O)N/N=C/c2ccc(O)c([N+](=O)[O-])c2)n[nH]1	3.6	10.0	10.4*	.	4.7	-1.3	4.8
COc1ccc(NC(=O)CSc2nnnn2-c2ccc(OC)cc2)cc1	5.0	5.8	11.4*	i	1.4	-0.3	2.1
COc1ccc(S[C@]2(C(=O)N(C)C)CC(=O)N(S(=O)(=O)c3ccc(F)cc3)[C@@H]2c2ccc(OC)cc2)cc1	2.9	-1.4	0.1	.	-1.3	.	.
CC(C)CN1C(=O)C(=O)N(CC(=O)Nc2cc(Cl)ccc2Oc2ccccc2)C1=O	1.7	1.0	20.4*	i	3.4	6.7	10.4
COc1ccc(OC)c(S(=O)(=O)N2CCCC(N3CCN(c4ccccc4)CC3)C2)c1 (stereo unspecified)	-0.8	11.2	10.8*	i	3.0	-1.1	1.4
Cc1c(C(=O)O)cccc1-c1ccc(C=O)o1	0.7	-27.4	11.1*	i	8.6	-5.9	-4.4
O=C(c1ccc(OC2CCN(CCc3ccccc3)CC2)cc1)N1CCCCC1CCCO (stereo unspecified)	2.9	1.5	8.0	i	3.2	.	.
COC(=O)[C@]12C[C@H](CC(=O)NCc3cccc(C(F)(F)F)c3)C(=O)N(Cc3cccc4ccccc34)C1=C[C@H](C(C)(C)C)O[C@@H]2C	6.0	14.9	2.2	.	5.7	.	.
CCOc1cc(C(=O)OC(C(=O)NC(=O)NC)c2ccccc2)ccc1OCC(=O)N1CCOCC1 (stereo unspecified)	1.7	7.0	-0.3	.	2.6	.	.
O=C(CC1SC(=Nc2ccccc2)N(CCc2ccccn2)C1=O)Nc1ccc(F)cc1 (stereo unspecified)	0.0	7.4	9.8*	i	4.8	3.0	5.2
O=C(N/N=C/c1ccco1)/C(=C/c1cccc([N+](=O)[O-])c1)NC(=O)c1ccccc1	-0.4	-10.2	0.0	i	-1.0	.	.
Cc1cc(C)n(Cc2cc(C(=O)O)c3ccccc3n2)n1	-2.5	-9.5	1.9	i	-1.4	.	.
O=C(O)/C=C\C(=O)NCc1ccccc1	-2.1	-4.4	0.2	i	1.4	.	.
O=C(CN(Cc1ccc(F)cc1)S(=O)(=O)c1ccc(S(=O)(=O)N2CCOCC2)cc1)Nc1ccccc1	6.1	6.5	8.2	i	11.1*	-5.2	-2.2
CCOc1ccc(CCNC(=O)CCn2cccc2)cc1OCC	7.8	2.3	11.2*	i	4.7	-3.4	1.8
Cc1ccc(CN2CCCCC(NC(=O)c3ccc(COc4ccccc4)cc3)C2=O)cc1 (stereo unspecified)	0.1	10.9	2.8	.	2.1	.	.
C/C(=N\Nc1ccc(S(=O)(=O)N2CCOCC2)cc1[N+](=O)[O-])C(C)C	-0.9	-1.0	10.2*	i	-0.8	-1.1	-1.6
CCCC(C)NC(=O)COC(=O)c1cccc(NS(C)(=O)=O)c1 (stereo unspecified)	-6.9	-1.6	8.7	.	-13.4	.	.
COC(=O)c1ccc(N)cc1O	-1.5	-6.1	1.1	i	-0.3	.	.
SMILES	ADAM17 inh	ADAM10 inh	PLC-gamma1 inh	Rce1 inh	PLC-beta3 inh	PLCgamma1 ctr	PLCb3 confirm
O=C(CSc1nc2c(c(C(F)(F)F)n1)CCc1ccccc1-2)NCc1ccc(F)cc1	1.6	4.0	13.2*	i	12.9*	-8.1	-2.2
COc1ccc(-n2c(COc3ccccc3)nnc2SCC(=O)Nc2ccc(OCc3ccccc3)cc2)cc1	-5.3	-13.1	9.6*	.	0.2	4.6	-9.3
CN1CCN(c2ncnc3c2ncn3[C@H]2CN(Cc3ccc(-c4ccccc4)cc3)C[C@@H](CO)O2)CC1	-1.1	-9.4	2.5	.	5.5	.	.
COC(=O)c1sccc1S(=O)(=O)Nc1ccc(N2CCCCC2)cc1	-2.6	19.4	9.6*	i	-3.3	-5.0	-3.3
CCCCC(=O)Nc1cc(NC(=O)CCCC)cc(C(=O)O)c1	6.2	7.9	15.1*	.	5.7	-5.2	0.2
COc1ccc(CCNC(=O)Nc2nc(C(N)Cc3ccccc3)cs2)cc1OC (stereo unspecified)	8.3	13.4	9.6*	.	6.7	-4.2	0.9
Cc1ccc(/C=C/C(=O)O)cc1S(=O)(=O)Nc1ccccc1C(=O)O	3.6	-1.9	11.2*	i	8.9	4.7	2.5
Cc1cc(C)c(CSc2nnnn2-c2ccc(C(=O)O)cc2)c(C)c1	4.8	7.3	12.4*	i	-1.5	-3.9	-5.4
Cc1ccc(NC(=O)n2ncc3c(C)cccc32)c(C)c1	-3.3	-6.4	10.6*	i	-2.1	-6.1	-0.9
CSc1cccc(NC(=S)N(CCCN2CCCC2)Cc2cccs2)c1	1.7	2.1	12.6*	i	2.1	-9.0	-3.2
C=CCNC(=S)NNC(=O)CCC(O)CCCCC (stereo unspecified)	0.9	6.2	9.4	i	12.1*	-3.9	-1.1
Cn1c(SCC(=O)Nc2ccccc2O)nnc1-c1ccco1	-5.7	-1.4	0.4	i	-1.2	.	.
c1ccc2c(c1)-c1nc3ccccc3cc1C2N1CCCCC1 (stereo unspecified)	3.3	-6.0	-27.7	.	-29.1	.	.
O=C(C1CCCN(S(=O)(=O)c2cccc3nonc23)C1)N1CCN(c2ccccc2Cl)CC1 (stereo unspecified)	4.6	9.9	14.0*	i	7.2	-0.9	3.6
C/C(=N/NC(=O)c1nnn(-c2nonc2N)c1CSc1ccc(C)cc1)c1ccncc1	-1.4	-10.0	0.1	.	4.5	.	.
O=c1[nH]c(-c2ccccn2)nc(C(F)(F)F)c1Br	-2.0	8.9	10.6*	i	0.7	-5.0	-3.5
C=CCN1C(=O)[C@@H](CC(=O)NCc2cccc3ccccc23)[C@]2(C(=O)OC)CCCCC=C12	-1.4	-7.3	-1.9	.	-2.5	.	.
CCOC(=O)C1=C(C(=O)OCC)C2N(Cc3ccc(C#N)cc3)c3ccccc3[C@@]23C[C@@H](C(=O)OC)N(S(=O)(=O)c2c(C)noc2C)C3=N1 (stereo partly specified)	-2.2	-1.8	-1.0	.	-3.4	.	.
Cc1ccccc1NC1=C/C(=N\S(=O)(=O)c2ccc(C(=O)O)cc2)c2ccccc2C1=O	0.2	-6.2	24.7*	i	8.6	19.8*	4.0
CCN(CC)CCNC(=O)c1cn(CC)c2cc(N3CCN(C)CC3)c(F)cc2c1=O	-30.4	-86.7	-22.9	i	-28.1	.	.
